In PubChem BioAssay AID1619 (SRMLSC, 2009) one finds inhibition data, which are given here for 25 compounds.

Screen size: about 220,000 compounds; about 830 (0.38%) were called active.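 The calls were made as follows: active = compound inhibiting the enzyme by more than half at any dose during confirmatory dose-response retesting; inconclusive = strong single-dose inhibitors picked by rank but not retested; inactive = the rest.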 These entries were drawn from the full list. Potency and affinity values are given separately.

The assay deals with Leucine aminopeptidase (Plasmodium falciparum (isolate 3D7)) (UniProt Q8IL11). The assay is described as follows: P. falciparum M17LAP inhibitors, primary screen, biochemical, fluorogenic H-Leu-NHMec substrate, 1536-well (AID 1619).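 Also: plate controls were full reaction with DMSO carrier for no effect and no enzyme background for full effect.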 The conditions noted are these: recombinant M17LAP, H-Leu-NHMec fluorogenic kinetic assay; at 30 µM; active compounds read high.
Chain of Leucine aminopeptidase (Plasmodium falciparum (isolate 3D7)) (Q8IL11 whole entry, looked up): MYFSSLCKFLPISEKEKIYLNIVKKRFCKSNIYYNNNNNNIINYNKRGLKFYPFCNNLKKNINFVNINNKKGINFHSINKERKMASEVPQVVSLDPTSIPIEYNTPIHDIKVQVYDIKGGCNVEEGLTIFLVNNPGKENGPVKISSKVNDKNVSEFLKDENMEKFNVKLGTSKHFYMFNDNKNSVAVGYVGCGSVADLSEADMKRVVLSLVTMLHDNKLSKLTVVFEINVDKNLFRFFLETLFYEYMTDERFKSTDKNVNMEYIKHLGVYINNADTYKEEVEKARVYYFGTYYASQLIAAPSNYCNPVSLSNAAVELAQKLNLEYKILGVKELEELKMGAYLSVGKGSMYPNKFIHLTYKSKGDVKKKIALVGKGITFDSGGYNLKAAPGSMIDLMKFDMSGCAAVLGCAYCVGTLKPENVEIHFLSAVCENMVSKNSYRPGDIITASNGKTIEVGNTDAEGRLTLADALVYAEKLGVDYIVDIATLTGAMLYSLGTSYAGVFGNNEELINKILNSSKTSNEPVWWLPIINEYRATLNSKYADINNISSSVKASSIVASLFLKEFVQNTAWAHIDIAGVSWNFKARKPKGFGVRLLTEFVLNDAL
One may read the inhibition as the drop in the measured response relative to a control, in per cent. As to `COc1ccc(NC(=O)CN(c2ccccc2)S(=O)(=O)N(C)C)cc1Cl`, the inhibition was -2.44% (inactive).
Then `COc1ccccc1-c1nnc(SCC(=O)N2CCOCC2)o1`, with -5.18% (inactive); and `Cc1ccc(S(=O)(=O)NC(=O)c2cc(C)n(-c3ccc(N(C)C)cc3)c2C)cc1`, with 30.1% (inactive); and `Cc1ccc(S(=O)(=O)NC(=O)c2cc(C)n(-c3ccccc3)c2C)cc1`, with 24.3% (inactive).
Then `O=C(O)C1C2CCC(O2)C1C(=O)Nc1ccc(F)cc1` (stereo not given), with -6.52% (inactive); and `CCOC(=O)c1c(NC(=O)/C=C/C(=O)O)sc(C)c1-c1ccc(F)cc1`, with 9.12% (inactive); and `CCOC(=O)c1c(-c2cccc3ccccc23)csc1NC(=O)C1C2CCC(O2)C1C(=O)O` (stereo not given), with 26.3% (inactive).
Then `CCCOC(=O)c1c(-c2ccc(C)cc2C)csc1NC(=O)C1C2CCC(O2)C1C(=O)O` (stereo not given), with 44.7% (inactive); and `COC(=O)c1c(-c2ccc(C(C)(C)C)cc2)csc1NC(=O)C1C2CCC(O2)C1C(=O)O` (stereo not given), with 35.5% (inactive); and `CCOC(=O)c1cc(NC(=O)C2C3CCC(O3)C2C(=O)O)cc(C(=O)OCC)c1` (stereo not given), with -8.46% (inactive).
In the case of `CC(/C=N/NC(=O)c1ccccn1)=C\c1ccco1`, the inhibition is 9.53% (inactive).
In the case of `Cc1ccc([N+](=O)[O-])cc1-c1ccc(/C=N\n2nnnc2N)o1`, the inhibition was 14.9% (inactive).
Regarding `CSc1ccc(Cl)c(C(=O)OCC(=O)N(C)CCC#N)c1`, the inhibition is 1.64% (inactive).
For `Cc1ccc(C)c(N(C(=O)Cn2nnc3ccccc32)C(C(=O)NCc2ccco2)c2ccncc2)c1` (stereo not given), the inhibition is -0.41% (inactive).
For `O=C1CCC(=O)N1CN(C(=O)c1ccco1)c1ccccc1`, the inhibition is -2.98% (inactive).
As for `O=C(Cc1ccccc1)NN1C(=O)c2ccccc2C1=O`, the inhibition was 23.7% (inactive).
Then `Cc1ccc(SCC(=O)NN2C(=O)c3ccccc3C2=O)cc1`, with 2.07% (inactive).
As for `CCOc1cc(OCC)cc(C(=O)NC(=S)Nc2cccc(C(F)(F)F)c2)c1`, the inhibition is 3% (inactive).
In the case of `COC(=O)c1[nH]c(C)c(/C(O)=C2\C(=O)C(=O)N(CCN3CCOCC3)C2c2ccc(C)o2)c1C` (stereo not given), the inhibition is 3.85% (inactive).
Then `COc1ccc(/C=C/C2=NN(C)C(=O)CC2)cc1`, with 48.2% (inactive).
Then `Cc1ccc(NC(=O)c2cc(NC(=O)c3ccccc3C(=O)O)ccc2N2CCCCC2)cc1`, with -63% (inactive); and `O=C(O)CCC(=O)Nc1ccc(N2CCCCC2)c(C(=O)O)c1`, with 10.6% (inactive); and `C/C(=N\NC(N)=S)C1(C)CC2(CC(C)(C)OC2=O)C(=O)O1` (stereo not given), with -1.04% (inactive).
In the case of `Nc1nc(SCC(=O)N2N=C3/C(=C/c4ccco4)CCCC3C2c2ccco2)n[nH]1` (stereo not given), the inhibition was 9.23% (inactive).
Then `O=C(CSc1nccc(=O)[nH]1)N1N=C2/C(=C/c3ccco3)CCCC2C1c1ccco1` (stereo not given), with 13.7% (inactive).
